Measured values from ChEMBL document CHEMBL3988442, “University of Dundee, Small-Polar-MMV Screening Library” (2021).

Legend:
Assay type in all cases: functional
Set-up in all cases: scale not given: direction of the effect not stated beside the values
Details in all cases: 30 µM
[1] = target: T1, Aspartate--tRNA(Asp/Asn) ligase (Mycobacterium tuberculosis (strain ATCC 25618 / H37Rv)) (UniProt P9WFW3); test: Assay for Asp RNA synthetase-1 from Mycobacterium tuberculosis; also: in the data most compounds retested in dose-response had high values
T1 sequence (whole entry): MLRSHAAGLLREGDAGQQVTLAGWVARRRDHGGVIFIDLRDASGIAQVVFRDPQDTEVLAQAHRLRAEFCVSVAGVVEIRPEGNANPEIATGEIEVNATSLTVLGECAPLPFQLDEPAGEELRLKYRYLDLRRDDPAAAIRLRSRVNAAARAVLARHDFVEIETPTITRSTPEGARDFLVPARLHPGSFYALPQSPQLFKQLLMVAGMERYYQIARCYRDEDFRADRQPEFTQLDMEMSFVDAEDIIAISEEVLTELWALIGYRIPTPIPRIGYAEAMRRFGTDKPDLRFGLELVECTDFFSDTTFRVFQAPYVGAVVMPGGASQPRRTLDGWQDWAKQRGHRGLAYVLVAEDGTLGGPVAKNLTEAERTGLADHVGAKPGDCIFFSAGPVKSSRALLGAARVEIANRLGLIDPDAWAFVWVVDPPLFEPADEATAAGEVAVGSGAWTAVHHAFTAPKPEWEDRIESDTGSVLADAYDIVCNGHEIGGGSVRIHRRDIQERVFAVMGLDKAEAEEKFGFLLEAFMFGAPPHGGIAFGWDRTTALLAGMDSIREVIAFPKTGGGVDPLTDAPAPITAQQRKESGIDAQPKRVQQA

[2] = target: Shiga toxin 2 (Escherichia coli O157:H7) (UniProt P09385+P09386); test: E. coli 0.157:H7 Shiga Toxin SOP - stx2 screening assay
[3] = target: AMP-activated protein kinase, AMPK (Homo sapiens) (UniProt P54646+O43741+P54619+Q9UGJ0+Q9Y478+Q13131+Q9UGI9); test: AMP-dependent Kinase enzyme assay. An in vitro enzyme assay that detects ADP turnover that is directly proportional to AMPK activity. This uses naive AMPK that is activated during the assay with MK-8722

SMILES | Percent Effect [1] [%] | Percent Effect [2] [%] | Percent Effect [3] [%]
CS(=O)(=O)NC[C@@H]1OC[C@H]2CN(C(=O)c3ccc[nH]3)CC[C@H]21 | 3.32 | 0.898 | 
COC(C(=O)N1CCCN(Cc2cscn2)CC1)c1ccccc1 (configuration not stated) | 0.144 | 3.66 | 
O=C(NCCNc1cnccn1)N1CCCC1 | -2.84 | 2.11 | 
O=C(O)[C@@H]1CN(C(=O)c2cc(C3CC3)n[nH]2)C[C@H]1c1cccc(F)c1 | -3.42 | -8.72 | 
CC(NC(=O)Nc1cccnc1N1CCCC1)c1nncn1C (configuration not stated) | -2.86 | 7.91 | 
COC[C@H]1CCC[C@]12CN(CCc1ccccc1)CCO2 | -1.02 | -22 | 
Cn1cc(C(=O)Nc2ccc3c(c2)CN(C(=O)c2ccco2)CC3)nn1 | 5.79 | -88.9 | 
COc1ncccc1NC(=O)C1CC(=O)N(Cc2ccccn2)C1 (configuration not stated) | 1.2 | -0.103 | 
COCCN1C(=O)C[C@H]2[C@H]1CCN2Cc1ccc(OC)cc1 | 6.6 | -4.38 | 
COc1cccc(CN2CCOC(Cn3nc(C)cc3C)C2)c1 (configuration not stated) | 1.48 | -0.88 | 
Cc1nn(C)c2c(NCc3cccnc3)nc(C3CC3)nc12 | 8.74 | -7.86 | 
CC(C)N(C)S(=O)(=O)N(C)Cc1ccc2c(c1)OCO2 | -7.16 | -23.7 | 
Cn1cc(Cl)cc1C(=O)N1CCCN(Cc2cccs2)CC1 | -5.24 | 19.8 | 
Cc1ccn(-c2ccccc2NCc2ccccn2)n1 | 0.661 | 4.81 | 
c1cnc(NCc2noc3c2CN(CCN2CCCC2)CC3)nc1 | 1.46 | -35.5 | 
CN(Cc1cnn(C)c1)C(=O)NCc1csc(Br)c1 | 4.08 | 32.1 | 
CC(C)CN1CCC2(CCN(Cc3ccoc3)CC2)C1=O | 6.3 | -11.6 | 
O=C(NCC1CCOC1)c1csc(-c2ccco2)n1 (configuration not stated) | 2.85 | -11.7 | 
COc1ccc(CN(Cc2cncn2C)CC2CCCO2)cc1OC (configuration not stated) | 4.27 | 10.9 | 
Cn1cc(CN2CCCN(C(=O)c3ccc4c(c3)COC4)CC2)cn1 | -0.281 | 30.1 | 
Cc1ncc(CNC(=O)c2nn(C)c3c2CS(=O)(=O)CC3)s1 | -7.14 | -24.6 | 
O=C(c1ccc(C(F)(F)F)nc1)N1CCCC(n2cncn2)C1 (configuration not stated) | -4.88 | -8.71 | 
CC(C)(C)OC(=O)N1CCN(C(=O)c2sccc2C2CC2)CC1 | -2.9 | -0.841 | 
CCOc1ccc(-n2nnc(C(=O)O)c2-c2ccccn2)cc1 | 12 | -8.4 | 
CCc1cnc(CN(C(C)=O)C2CCN(CCc3cnn(C)c3)C2)o1 (configuration not stated) | -5.68 | 20.4 | 
Cc1ccccc1CN1CCN(Cc2nccn2C)CC1 | -1.8 | 13.3 | 

SMILES | Percent Effect [1] [%] | Percent Effect [2] [%] | Percent Effect [3] [%]
Cc1cc(NC(=O)NCC(O)c2ccc(Cl)cc2Cl)n(C)n1 (configuration not stated) | -2.66 | 24.8 | 
CNC(=O)c1cc2c(nc1N(C)C)CCN(S(=O)(=O)CC(C)C)CC2 | -0.801 | -2.65 | 
CN1CCc2c(C#N)c(NCc3ccco3)n3cnnc3c2C1 | 6.08 | -1.51 | 
O=C1CC(c2ccccc2)c2snc(C(=O)O)c2N1 (configuration not stated) | -6.76 | -1.61 | 
OC(CNCCn1cccn1)c1ccc2c(c1)OCCO2 (configuration not stated) | -4.48 | 3.64 | 
Cc1cc(NC(=O)CN2CCN(c3nccs3)C(C)C2)n(C)n1 (configuration not stated) | 7.92 | 7.19 | 
Cc1noc(C)c1-c1cnc(CC2CCN(C(=O)c3cc[nH]n3)C2)cn1 (configuration not stated) | 4.09 | 7.65 | 
CC(C)COCC(NC(=O)c1ccccn1)c1ccco1 (configuration not stated) | -1.2 | 28 | 
Cc1cc(-c2cnc(N3CCNC(=O)C3)nc2-c2cccnc2C)on1 | -4.46 | -9.56 | 
Cc1nn(C)c(C)c1C(=O)N1CCOCC1CC(=O)c1ccco1 (configuration not stated) | 1.17 | -5.88 | 
COc1cc(CNCc2c(C(C)C)nn(C)c2N(C)C)ccn1 | 0.522 | 22.2 | 
Cn1cc(S(=O)(=O)N2CCCC2CC(=O)c2cccs2)cn1 (configuration not stated) | 1.01 | -9.63 | 
O=C1COC2(COCCN(Cc3cccnc3)C2)CN1c1ccoc1 (configuration not stated) | 9.69 | -7.3 | 
CCn1cnnc1CNC(=O)c1cc(Cl)ccc1OC | 0.48 | -24.3 | 
COc1ccc(C2Nc3cc(Cl)ccc3C3=NCCN32)cc1OC (configuration not stated) | -3.07 | -59.6 | 
CC(C)Cc1cc(C(=O)NCCc2ccc(S(C)(=O)=O)cc2)[nH]n1 | 3.53 | -19.9 | 
Cc1cn2c(n1)CCC(NC(=O)CCn1cncn1)C2 (configuration not stated) | -0.674 | 21.7 | 
CC(C)c1cc(N2CCC3(CCN(C)C3)C2)ncn1 (configuration not stated) |  |  | -2.38
COc1c(C)cnc(CN2CCC(C(=O)N(C)C)CC2)c1C | -0.91 | 10.2 | 
Fc1ccc(CN2CCCC2Cn2cccn2)c2ncccc12 (configuration not stated) | -2.13 | -3.45 | 
CS(=O)(=O)N1C[C@@H]2CC[C@H](C1)N(Cc1cscn1)C2=O | 0.593 | -13.6 | 
CC(C)(C)c1cc(=O)[nH]c(C2(N)CCCCC2)n1 |  |  | 2.04
Cc1ccc(C(=O)NS(=O)(=O)c2ccccc2C)c(=O)[nH]1 | -0.991 | 10.2 | 
COCCOc1ccc(NC(=O)N2CCCC2c2ccncc2)cn1 (configuration not stated) | 0 | 19 | 
Cc1noc(Cl)c1CCC(=O)N1CCC(CC(N)=O)CC1 | 0.618 | 17.9 | 
Cc1cnn(CCC(=O)N2CCCC(c3nc(C)no3)C2)c1 (configuration not stated) | 4.08 | 3.29 | 
